# Test results: the supplement of paper PMC4022240
# ± gives the standard deviation.
# T1: HaloTag-ATRX ADD domain (163-292)
# T1 chain: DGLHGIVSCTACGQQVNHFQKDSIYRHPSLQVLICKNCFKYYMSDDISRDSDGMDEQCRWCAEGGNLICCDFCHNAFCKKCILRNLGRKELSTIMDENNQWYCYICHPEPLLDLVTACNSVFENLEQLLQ
# B1: H3 1-13 A R T Kme Q T A R Kme2 S T G G (peptide)
# chain: ARTKQTARKSTGG
# B2: H3 1-13 A R T Kme2 Q T A R Kme S T G G (peptide)
# chain: ARTKQTARKSTGG
# B3: H3 1-13 A R T Kme3 Q T A R K S T G G (peptide)
# chain: ARTKQTARKSTGG
# B4: H3 1-13 A R T K Q T A R Kac S T G G (peptide)
# chain: ARTKQTARKSTGG
# B5: H3 1-13 A R T Kme3 Q Tph A R K S T G G (peptide)
# chain: ARTKQTARKSTGG
# B6: H3 1-13 A R T Kme3 Q T A R Kme S T G G (peptide)
# chain: ARTKQTARKSTGG
# B7: H3 1-13 A R T Kme3 Q T A R Kac S T G G (peptide)
# chain: ARTKQTARKSTGG
# B8: H3 1-13 A R T Kme Q Tph A R K S T G G (peptide)
# chain: ARTKQTARKSTGG
# B9: H3 1-13 A R T K Q T A R Kme S T G G (peptide)
# chain: ARTKQTARKSTGG
# B10: H3 1-13 A R T Kme Q T A R Kme3 S T G G (peptide)
# chain: ARTKQTARKSTGG
# Experiments:
# Test in all cases: peptide microarray binding signal (635 nm), min-max normalized on array (fraction of array maximum); higher = stronger binding
# Conditions in all cases: peptide region: H3 1-13
# [1] = target: T1, HaloTag-ATRX ADD domain (163-292)
# Experimental: (§1)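 Histone 13-mer peptides were synthesized as cellulose conjugates with a C-terminal 20-atom PEG linker and printed in triplicate on nitrocellulose. The sequence given is the unmodified backbone; PTMs (Kme1/2/3, Kac, Sph/Tph, Rme/Rme2a/Rme2s, Rcit) are listed in the label and the 'peptide modifications' condition. Slides were probed at 4 °C for 1 h with biotin-labelled (HQ)5-HaloTag reader fusions (ATRX-ADD, ING2-PHD) then streptavidin-Alexa647, or with rabbit histone antibodies then anti-rabbit Alexa647. The mean 635 nm signal of the triplicate spots was scaled 0-1 between the lowest and highest values on each array.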
# [2] = target: HaloTag-ING2 PHD (mouse Ing2 200-280)
# Experimental: as §1
# [3] = target: anti-H3K4me3 antibody ab8580
# Experimental: as §1
# [4] = target: anti-H3K9me3 antibody ab8898
# Experimental: as §1
# [5] = peptide modifications: H3K4me1 H3K9me2, binder concentration: 1:2,000 dilution
# [6] = peptide modifications: H3K4me1 H3K9me2, binder concentration: 1:10,000 dilution
# [7] = peptide modifications: H3K4me2 H3K9me1, binder concentration: 1:2,000 dilution
# [8] = peptide modifications: H3K4me2 H3K9me1, binder concentration: 1:10,000 dilution
# [9] = peptide modifications: H3K4me3, binder concentration: 1:2,000 dilution
# [10] = peptide modifications: H3K4me3, binder concentration: 1:10,000 dilution
# [11] = peptide modifications: H3K9ac, binder concentration: 1:2,000 dilution
# [12] = peptide modifications: H3K9ac, binder concentration: 1:10,000 dilution
# [13] = peptide modifications: H3K4me3 H3T6ph, binder concentration: 1:2,000 dilution
# [14] = peptide modifications: H3K4me3 H3T6ph, binder concentration: 1:10,000 dilution
# [15] = peptide modifications: H3K4me3 H3K9me1, binder concentration: 1:2,000 dilution
# [16] = peptide modifications: H3K4me3 H3K9me1, binder concentration: 1:10,000 dilution
# [17] = peptide modifications: H3K4me3 H3K9ac, binder concentration: 1:2,000 dilution
# [18] = peptide modifications: H3K4me3 H3K9ac, binder concentration: 1:10,000 dilution
# [19] = peptide modifications: H3K4me1 H3T6ph, binder concentration: 1:2,000 dilution
# [20] = peptide modifications: H3K4me1 H3T6ph, binder concentration: 1:10,000 dilution
# [21] = peptide modifications: H3K9me1, binder concentration: 1:2,000 dilution
# [22] = peptide modifications: H3K9me1, binder concentration: 1:10,000 dilution
# [23] = peptide modifications: H3K4me1 H3K9me3, binder concentration: 1:2,000 dilution
# [24] = peptide modifications: H3K4me1 H3K9me3, binder concentration: 1:10,000 dilution
binder,measurement,setting,value
B1,peptide microarray binding signal,"[1]; peptide modifications: H3K4me1 H3K9me2, binder concentration: 500 nM",0.0151 ± 0.00042
same,peptide microarray binding signal,"[2]; peptide modifications: H3K4me1 H3K9me2, binder concentration: 10 nM",0.155 ± 0.014
same,peptide microarray binding signal,"[2]; peptide modifications: H3K4me1 H3K9me2, binder concentration: 100 nM",0.182 ± 0.062
same,peptide microarray binding signal,[3]; [5],0.0488 ± 0.0073
same,peptide microarray binding signal,[3]; [6],0.0289 ± 0.0056
same,peptide microarray binding signal,[4]; [5],0.00408 ± 0.00035
same,peptide microarray binding signal,[4]; [6],0.00409 ± 0.00034
B2,peptide microarray binding signal,"[1]; peptide modifications: H3K4me2 H3K9me1, binder concentration: 50 nM",0.0128 ± 0.00075
same,peptide microarray binding signal,"[1]; peptide modifications: H3K4me2 H3K9me1, binder concentration: 500 nM",0.0286 ± 0.0013
same,peptide microarray binding signal,"[2]; peptide modifications: H3K4me2 H3K9me1, binder concentration: 10 nM",0.656 ± 0.061
same,peptide microarray binding signal,"[2]; peptide modifications: H3K4me2 H3K9me1, binder concentration: 100 nM",0.43 ± 0.13
same,peptide microarray binding signal,[3]; [7],0.365 ± 0.067
same,peptide microarray binding signal,[3]; [8],0.152 ± 0.018
same,peptide microarray binding signal,[4]; [7],0.00797 ± 0.0012
same,peptide microarray binding signal,[4]; [8],0.00398 ± 0.00019
B3,peptide microarray binding signal,"[1]; peptide modifications: H3K4me3, binder concentration: 50 nM",0.00868 ± 0.00032
same,peptide microarray binding signal,"[1]; peptide modifications: H3K4me3, binder concentration: 500 nM",0.0201 ± 0.0038
same,peptide microarray binding signal,"[2]; peptide modifications: H3K4me3, binder concentration: 10 nM",0.383 ± 0.2
same,peptide microarray binding signal,"[2]; peptide modifications: H3K4me3, binder concentration: 100 nM",0.232 ± 0.072
same,peptide microarray binding signal,[3]; [9],0.596 ± 0.33
same,peptide microarray binding signal,[3]; [10],0.549 ± 0.54
same,peptide microarray binding signal,[4]; [9],0.0584 ± 0.025
same,peptide microarray binding signal,[4]; [10],0.0227 ± 0.011
B4,peptide microarray binding signal,"[1]; peptide modifications: H3K9ac, binder concentration: 50 nM",0.0143 ± 0.00037
same,peptide microarray binding signal,"[1]; peptide modifications: H3K9ac, binder concentration: 500 nM",0.0461 ± 0.0053
same,peptide microarray binding signal,"[2]; peptide modifications: H3K9ac, binder concentration: 10 nM",0.0431 ± 0.012
same,peptide microarray binding signal,"[2]; peptide modifications: H3K9ac, binder concentration: 100 nM",0.0776 ± 0.0087
same,peptide microarray binding signal,[3]; [11],0.00276 ± 0.00088
same,peptide microarray binding signal,[3]; [12],0.00171 ± 7.1e-05
same,peptide microarray binding signal,[4]; [11],0.00554 ± 0.00013
same,peptide microarray binding signal,[4]; [12],0.00185 ± 0.00011
B5,peptide microarray binding signal,"[1]; peptide modifications: H3K4me3 H3T6ph, binder concentration: 50 nM",0.00724 ± 0.0003
same,peptide microarray binding signal,"[1]; peptide modifications: H3K4me3 H3T6ph, binder concentration: 500 nM",0.0154 ± 0.0024
same,peptide microarray binding signal,"[2]; peptide modifications: H3K4me3 H3T6ph, binder concentration: 10 nM",0.169 ± 0.048
same,peptide microarray binding signal,"[2]; peptide modifications: H3K4me3 H3T6ph, binder concentration: 100 nM",0.484 ± 0.12
same,peptide microarray binding signal,[3]; [13],0.323 ± 0.064
same,peptide microarray binding signal,[3]; [14],0.404 ± 0.061
same,peptide microarray binding signal,[4]; [13],0.0262 ± 0.0036
same,peptide microarray binding signal,[4]; [14],0.00865 ± 0.0019
B6,peptide microarray binding signal,"[1]; peptide modifications: H3K4me3 H3K9me1, binder concentration: 50 nM",0.0117 ± 0.0004
same,peptide microarray binding signal,"[1]; peptide modifications: H3K4me3 H3K9me1, binder concentration: 500 nM",0.025 ± 0.0009
same,peptide microarray binding signal,"[2]; peptide modifications: H3K4me3 H3K9me1, binder concentration: 10 nM",0.411 ± 0.074
same,peptide microarray binding signal,"[2]; peptide modifications: H3K4me3 H3K9me1, binder concentration: 100 nM",0.338 ± 0.07
same,peptide microarray binding signal,[3]; [15],0.484 ± 0.13
same,peptide microarray binding signal,[3]; [16],0.592 ± 0.25
same,peptide microarray binding signal,[4]; [15],0.108 ± 0.018
same,peptide microarray binding signal,[4]; [16],0.0413 ± 0.0047
B7,peptide microarray binding signal,"[1]; peptide modifications: H3K4me3 H3K9ac, binder concentration: 50 nM",0.00768 ± 0.00092
same,peptide microarray binding signal,"[1]; peptide modifications: H3K4me3 H3K9ac, binder concentration: 500 nM",0.00948 ± 0.00033
same,peptide microarray binding signal,"[2]; peptide modifications: H3K4me3 H3K9ac, binder concentration: 10 nM",0.216 ± 0.039
same,peptide microarray binding signal,"[2]; peptide modifications: H3K4me3 H3K9ac, binder concentration: 100 nM",0.199 ± 0.014
same,peptide microarray binding signal,[3]; [17],0.289 ± 0.062
same,peptide microarray binding signal,[3]; [18],0.621 ± 0.31
same,peptide microarray binding signal,[4]; [17],0.0528 ± 0.047
same,peptide microarray binding signal,[4]; [18],0.0162 ± 0.0043
B8,peptide microarray binding signal,"[1]; peptide modifications: H3K4me1 H3T6ph, binder concentration: 50 nM",0.00661 ± 0.00014
same,peptide microarray binding signal,"[1]; peptide modifications: H3K4me1 H3T6ph, binder concentration: 500 nM",0.0257 ± 0.00052
same,peptide microarray binding signal,"[2]; peptide modifications: H3K4me1 H3T6ph, binder concentration: 10 nM",0.087 ± 0.04
same,peptide microarray binding signal,"[2]; peptide modifications: H3K4me1 H3T6ph, binder concentration: 100 nM",0.211 ± 0.02
same,peptide microarray binding signal,[3]; [19],0.00296 ± 0.00042
same,peptide microarray binding signal,[3]; [20],0.00194 ± 0.00011
same,peptide microarray binding signal,[4]; [19],0.00414 ± 0.00036
same,peptide microarray binding signal,[4]; [20],0.00259 ± 0.00028
B9,peptide microarray binding signal,"[1]; peptide modifications: H3K9me1, binder concentration: 50 nM",0.0276 ± 0.00028
same,peptide microarray binding signal,"[1]; peptide modifications: H3K9me1, binder concentration: 500 nM",0.0642 ± 0.0027
same,peptide microarray binding signal,"[2]; peptide modifications: H3K9me1, binder concentration: 10 nM",0.0068 ± 0.00044
same,peptide microarray binding signal,"[2]; peptide modifications: H3K9me1, binder concentration: 100 nM",0.0424 ± 0.0055
same,peptide microarray binding signal,[3]; [21],0.00068 ± 2.9e-05
same,peptide microarray binding signal,[3]; [22],0.000628 ± 6.7e-06
same,peptide microarray binding signal,[4]; [21],0.00122 ± 7.3e-05
same,peptide microarray binding signal,[4]; [22],0.00098 ± 4.6e-05
B10,peptide microarray binding signal,"[1]; peptide modifications: H3K4me1 H3K9me3, binder concentration: 50 nM",0.253 ± 0.034
same,peptide microarray binding signal,"[1]; peptide modifications: H3K4me1 H3K9me3, binder concentration: 500 nM",0.336 ± 0.03
same,peptide microarray binding signal,"[2]; peptide modifications: H3K4me1 H3K9me3, binder concentration: 10 nM",0.335 ± 0.065
same,peptide microarray binding signal,"[2]; peptide modifications: H3K4me1 H3K9me3, binder concentration: 100 nM",0.547 ± 0.039
same,peptide microarray binding signal,[3]; [23],0.243 ± 0.018
same,peptide microarray binding signal,[3]; [24],0.101 ± 0.049
same,peptide microarray binding signal,[4]; [23],0.4 ± 0.096
same,peptide microarray binding signal,[4]; [24],0.275 ± 0.034
